Measurements from PubChem BioAssay AID720541 (National Center for Advancing Translational Sciences (NCATS), 2013).
The campaign covered roughly 1,300 compounds. About 420 (32%) were called active. Not shown: some 32% with an inconclusive outcome. The list shows a part of the results. Values without a mark were called inactive. The call rests on the fitted dose curve; in most records, active means well fitted inhibition curve with a large enough effect; inconclusive means small, poorly fitted or top-dose-only effect; inactive means no such curve, though single readings can be large or run the other way.

target: C-terminal-binding protein 1 (Homo sapiens) (UniProt Q13363); test: qHTS for Inhibitors of the Phosphatase Activity of Eya2: Carboxyl-terminal binding protein (CtBP) Counterscreen for Cherry-picked Compounds; conditions: purified protein-protein binding, AlphaScreen, 3 h; series mostly up to 46.1 µM; activity change, negative = inhibition: at the top concentration; further: nearly all actives have a fitted effect of over 65% in size
In short: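 AlphaScreen using 25 nM GST-E1A with 25 nM CtBP-6xHIS; compounds at 2.5 nM–46 uM final, 2 h at room temperature, then donor/acceptor beads (20 ug/mL) for 1 h in the dark. Signal normalized to E1A peptide inhibitor (maximum inhibition) and DMSO.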
On the % scale 0 is the no-effect control and ±100 the full control effect; potency means the concentration at half of the fitted maximal effect.

| SMILES | activity change, negative = inhibition | Potency |
| --- | --- | --- |
| COc1ccc2oc(C(=O)Nc3cccc(S(=O)(=O)N4CCOCC4)c3)c(C)c2c1 | 2.02% | – |
| CC1CCC2C(=O)N(c3ccc(C(=O)Oc4cccc5cccnc45)cc3)C(=O)C2C1 (configuration not stated) | – | 6.01 µM (active) |
| CCn1c2ccccc2c2cc(NC(=O)COC(=O)c3ccc(NC(=O)CC#N)cc3)ccc21 | -2.9% | – |
| CCN(CC)c1ccc(/C=N/N2CCN(Cc3ccccc3Cl)CC2)cc1 | – | 8.49 µM (active) |
| COc1ccc([C@H]2CC(=O)C=C(c3ccnc4ccc(Cl)cc34)C2)cc1 | -17.1% | – |
| COc1cc2c(cc1N)-c1ccc(N)cc1C2=O | – | 16.9 µM (active) |
| Cc1cc(C(=O)COC(=O)c2ccc(O)cc2)c(C)n1CCc1ccc(F)cc1 | -11.6% | – |
| CCOC(=O)c1cc2c(N)c(C(=O)c3ccc(Br)cc3)sc2[nH]c1=O | – | 1.9 µM (active) |
| O=C(O)c1c(C(=O)N2N=C3/C(=C/c4ccccc4)CCCC3C2c2ccccc2)cccc1[N+](=O)[O-] (configuration not stated) | -5.07% | – |
| COc1cc(C=NO)nc(-c2ccccn2)c1 | – | 1.07 µM (active) |
| COc1cccc(C(=O)Nc2cccc(-c3ccc4nncn4n3)c2)c1OC | – | 13.5 µM (active) |
| Cc1cc(C)c(C#N)c(Sc2nnnn2-c2ccccc2)n1 | 4.75% | – |
| CC1CCCN(c2ccc3nc4ccccc4c(=O)n3n2)C1 (configuration not stated) | – | 7.57 µM (active) |
| CCOC(=O)Cc1nnc(NC(=O)C(CC)Sc2nnc3c4ccccc4n(C)c3n2)s1 (configuration not stated) | – | 13.5 µM (active) |
| CCN1C(=O)/C(=C2/C=Cc3ccccc3N2CC)SC1=S | – | 4.26 µM (active) |
| Clc1cccc(-c2ccc(CNCc3ccccn3)o2)c1 | – | 16.9 µM (active) |
| S=C(NCCCc1cnc[nH]1)NCCCN(Cc1ccc(Cl)cc1)c1ccc(-c2ccccc2)cn1 | – | 15.1 µM (active) |
| Cc1ccc(OCC(=O)Nc2ccccc2N2CCCC2)c(C)c1 | -21.3% | – |
| O=C(Nc1cccc(O)c1)c1cccc(C(=O)Nc2cccc(O)c2)c1 | – | 8.49 µM (active) |
| O=C1C=C(Nc2ccccc2)C(=O)c2ccccc21 | – | 4.26 µM (active) |
| Cc1cc(NC(=O)c2cccc(N3C(=O)CCC3=O)c2)no1 | 5.6% | – |
| CCOc1ccc2[nH]cc(-c3csc(N)n3)c2c1 | – | 12 µM (active) |
| Nc1ccc(O)cc1 | – | 12 µM (active) |
| O=c1cc2oc3cc(O)c(O)cc3c(-c3ccccc3[N+](=O)[O-])c-2cc1O | – | 9.53 µM (active) |
| O=c1c2ccccc2oc2nc3n(c(=O)c12)CCCS3 | – | 12 µM (active) |

| SMILES | activity change, negative = inhibition | Potency |
| --- | --- | --- |
| COc1cc(CNC(=O)Nc2nc(C(N)c3ccccc3)cs2)cc(OC)c1OC (configuration not stated) | – | 13.5 µM (active) |
| O=C(CCn1c(=O)oc2ccccc21)NCc1ccc2c(c1)OCO2 | 6.99% | – |
| CCN1CCN(c2nn3c(=O)c4ccccc4nc3c3ccccc23)CC1 | – | 9.53 µM (active) |
| CN(C)S(=O)(=O)n1cnc2ccccc21 | 2.9% | – |
| COc1ccccc1N1CCN(/N=C/C=C\c2ccccc2[N+](=O)[O-])CC1 | – | 15.1 µM (active) |
| CC(Oc1ccc(F)cc1)C(=O)Nc1cc(S(=O)(=O)N2CCCCC2)ccc1N1CCN(C)CC1 (configuration not stated) | -22.7% | – |
| CCN(CC)c1ccc(/C=C/c2c(C)cnc3ccc(C)cc23)cc1 | – | 8.49 µM (active) |
| CCOC(=O)c1c(C)oc2c1c(C=NCc1ccccn1)c(O)c1ccccc12 | – | 15.1 µM (active) |
| COc1cc2c(cc1OC)-c1cc(Nc3ccc(F)cc3)nc(=O)n1CC2 | – | 2.39 µM (active) |
| CCOC(=O)C(C)Sc1nc(-c2ccccn2)ncc1OC (configuration not stated) | – | 2.39 µM (active) |
| COc1ccc(S(=O)(=O)c2c(O)c3ccc(C(=O)Nc4cccc(F)c4)cc3[nH]c2=O)cc1 | – | 0.536 µM (active) |
| CCn1ccnc1CNCc1cn(-c2cc(C)ccc2C)nc1-c1ccccc1 | – | 8.49 µM (active) |
| CCCCC(Sc1ccc2nnc(-c3ccccn3)n2n1)C(=O)O (configuration not stated) | – | 13.5 µM (active) |
| Cc1cc(Nc2ccccc2C(=O)O)n(-c2cccc(Cl)c2)n1 | – | 7.57 µM (active) |
| Cc1ccc(-c2nnc(Nc3ccc4c(c3)OCO4)c3ccccc23)cc1S(N)(=O)=O | -34.7% | – |
| COc1ccc(S(=O)(=O)N2CCOCC2)cc1C(=O)Nc1cccc(C(=O)NC2CC2)c1 | – | 15.1 µM (active) |
| O=c1oc(-c2ccco2)nc2ccccc12 | – | 13.5 µM (active) |
| Cc1ccc(-c2n[nH]c(=O)c3ccccc23)cc1S(=O)(=O)Nc1ccccc1 | -25.8% | – |
| COc1cccc2c1C(=O)/C(=C/c1ccc(N(C)C)cc1)C2 | – | 4.78 µM (active) |
| O=C(CN1C(=O)c2ccccc2C1=O)Nc1nc(-c2cccc([N+](=O)[O-])c2)cs1 | 2.24% | – |
| O=C(O)c1ccccc1NC(c1ccccc1)c1ccc2cccnc2c1O (configuration not stated) | – | 1.9 µM (active) |
| Cc1sc2nc3ccc(N4CCCCC4)nn3c(=O)c2c1C | – | 13.5 µM (active) |
| Cc1cc(NC(=O)CSc2nnc(Nc3ccccc3F)s2)no1 | 3.43% | – |
| CN(C)c1ccc(/C=C2\C(=O)/C(=C/c3ccc(N(C)C)cc3)c3ccccc32)cc1 | – | 5.36 µM (active) |
| Cc1cc(NC(=O)CS(=O)(=O)c2cn(Cc3cccc(Br)c3)c3ccccc23)no1 | -9.1% | – |

| SMILES | activity change, negative = inhibition | Potency |
| --- | --- | --- |
| CN(C)c1ccc(NC(=O)CC(NCc2ccccn2)C(=O)O)cc1 (configuration not stated) | – | 1.07 µM (active) |
| NC(=O)[C@@H]1CC2(CC(c3cccc(NC(=O)COc4ccc(Cl)cc4)c3)=NO2)CN1C(=O)COc1ccc(Cl)cc1 (some centres not stated) | -2.46% | – |
| N#Cc1ccc(CSc2nnc(-c3c[nH]c4ccccc34)n2-c2ccccc2)cc1 | -10.5% | – |
| Cc1cc(O)cc(O)c1/C=N/NC(=O)c1ccc2c(c1)OCCO2 | – | 8.49 µM (active) |
| Cc1nc(NC(=O)c2ccccc2)sc1-c1cc(C(=O)O)nn1Cc1ccccc1 | -9.01% | – |
| CCCCc1cc(=O)oc2cc(OCC(=O)N3CCC(C(=O)O)(c4ccccc4)CC3)ccc12 | -36.1% | – |
| CN(C)Cc1ccccc1Sc1cccc2ccccc12 | -22.5% | – |
| CC(C)Cn1c(SC(C)C(=O)Nc2ccc(N3CCOCC3)cc2)nc2ccccc21 (configuration not stated) | -22.3% | – |
| CC(=O)Nc1ccc(NC(=O)COc2ncnc3ccccc23)cc1 | 23% | – |
| CCOc1ccccc1C(=O)OCC(=O)Nc1nnc(-c2ccccc2)o1 | – | 13.5 µM (active) |
| CCC(C)Nc1nc(-c2ccccn2)nc2ccccc12 (configuration not stated) | – | 9.53 µM (active) |
| COc1cccc(C=NCC(C)N=Cc2cccc(OC)c2O)c1O (configuration not stated) | – | 16.9 µM (active) |
| O=c1[nH][nH]cc1C=Nc1cc(Cl)ccc1O | – | 8.49 µM (active) |
| S=C(NC1CC1)NC1CCCc2ccccc21 (configuration not stated) | 0.976% | – |
| CN(C)C(C)(C)C#CC(O)(c1ccccc1)c1ccccc1 | 4.16% | – |
| COC(=O)c1ccc(CSc2ccc3nnc(-c4ccccn4)n3n2)o1 | – | 7.57 µM (active) |
| Cc1c(C(=O)O)c(O)cc2c1C(=O)c1c(O)c([C@H]3O[C@H](CO)[C@@H](O)[C@H](O)[C@H]3O)c(O)c(O)c1C2=O | – | 19 µM (active) |
| O=C1c2ccccc2C(=O)N1CCCc1cn(C[C@H]2CC[C@@H]([C@@H]3CC[C@H](Cn4cc(CCCN5C(=O)c6ccccc6C5=O)nn4)O3)O2)nn1 | 7.27% | – |
| O=C(CCS(=O)(=O)c1ccc(F)cc1)Nc1nc(-c2ccccn2)cs1 | – | 8.49 µM (active) |
| CN(C)C(CNC(=O)c1ccc2c(c1)S(=O)(=O)c1ccccc1C2=O)c1ccco1 (configuration not stated) | -25.3% | – |
| COc1cccc(OC)c1C(=O)OCC(=O)NCC1CCCCC1 | 4.69% | – |
| COc1ccc(NC(=O)c2cc(S(=O)(=O)N3CCc4ccccc43)cn2C)cc1OC | 4.75% | – |
| Nc1nc2c(c(=O)[nH]1)C(c1cccc3ccccc13)C1=C(N2)c2ccccc2C1=O (configuration not stated) | – | 4.26 µM (active) |
| CC1(C)CC(=O)c2c(oc3ccc(NS(=O)(=O)c4cccc5cccnc45)cc23)C1 | -5.13% | – |
| C[N+](C)(CCCCCI)c1ccc(/C=C/c2nc3ccccc3s2)cc1 | – | 12 µM (active) |

| SMILES | activity change, negative = inhibition | Potency |
| --- | --- | --- |
| CC1=CC(C)(C)Nc2ccc(OC(=O)CN3C(=O)c4ccccc4C3=O)cc21 | 9.89% | – |
| S=c1[nH]nc(-c2ccccn2)n1/N=C/c1ccc(Br)s1 | – | 12 µM (active) |
| Cc1cc(C)c(NC(=O)CSc2ccc(-c3ccccn3)nn2)c(C)c1 | – | 3.38 µM (active) |
| O=C(Oc1ccc2ccc(=O)oc2c1)c1cccs1 | -6.55% | – |
| O=C(O)c1ccc2nc(-c3ccco3)c(-c3ccco3)nc2c1 | – | 7.57 µM (active) |
| O=C(CSc1nnc2c(n1)[nH]c1ccccc12)Nc1ccc(S(=O)(=O)Nc2ncccn2)cc1 | – | 5.36 µM (active) |
| CCc1ccc(-c2csc(NC(=O)C3CC(=O)N(c4ccc5c(c4)OCCO5)C3)n2)cc1 (configuration not stated) | -6.9% | – |
| Cc1cc(C(=O)COC(=O)c2cccnc2Cl)c(C)n1-c1c(C)n(C)n(-c2ccccc2)c1=O | -0.409% | – |
| CN1/C(=C\C=C2/SC(=S)NC2=O)C(C)(C)c2ccccc21 | – | 12 µM (active) |
| CC(=O)Nc1ccc2nc(C3CC3)n(Cc3ccc(Cl)cc3)c(=O)c2c1 | -17.5% | – |
| O=C(Cc1ccccc1F)Nc1cccc(S(=O)(=O)N2CCCCC2)c1 | 2.9% | – |
| Cc1ccc(Nc2c(-c3ccccn3)nc3ccc(C)cn23)cc1 | – | 4.26 µM (active) |
| O=C(O)C1=C[C@@H](c2csc3ccccc23)C[C@@H](OCc2ccc(CO)cc2)O1 | 1.42% | – |
| COc1cc(CNCc2ccc(OC)cc2OC)cc(OC)c1 | 3.5% | – |
| CN(C)c1ccc(/C=C/C=C2/C=Cc3ccccc32)cc1 | – | 5.36 µM (active) |
| O=S(=O)(Nc1cccc2cccnc12)c1ccccc1Br | – | 9.53 µM (active) |
| NC(=O)C1CCN(c2oc(-c3cccs3)nc2S(=O)(=O)c2ccc(Br)cc2)CC1 | -14.9% | – |
| CC(C)n1ncc2c(C(=O)N3CCN(Cc4ccc(Br)s4)CC3)cc(C3CC3)nc21 | -21.5% | – |
| COc1ccc(CCNC(=O)C(=O)NCc2cccs2)cc1OC | 1.17% | – |
| Cc1ccc(Nc2nnc(SCC(=O)c3c(N)n(C4CC4)c(=O)[nH]c3=O)s2)cc1C | -9.32% | – |
| COc1ccc(C(NC(C)=O)c2cc(Cl)c3cccnc3c2O)cc1OC (configuration not stated) | – | 1.69 µM (active) |
| COc1ccc(F)cc1-c1cc(NC=O)c2ncc(-c3cccc(C(F)(F)F)c3)n2c1 | -11.4% | – |
